Out of some 5,500 compounds screened, about 2,000 (36%) were called active. About 18% were inconclusive and are not listed. No stated cut-off is given here; in the data, active means normalized growth mostly below about 0.91 (no sharp cut-off); inconclusive means no clear call, values can overlap the other calls; inactive means mostly above about 0.92. The list shows a part of the results.
Test: chemical genetic growth profiling, strain panel (AID 1159580);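 further: tested at 20 µM; growth read once vehicle control cultures reached saturation at 30 °C; 1 = growth at the plate median or of vehicle wells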
Settings: S. cerevisiae deletion strains, growth OD
[1] = locus YAL040C, strain CLN3, stronger effect = lower value
[2] = locus YCL061C, strain MRC1 (second series), stronger effect = lower value
[3] = locus YDR150W, strain NUM1, stronger effect = lower value
[4] = locus YDR363W, strain ESC2, stronger effect = lower value
[5] = locus YER002W, strain NOP16, stronger effect = lower value
[6] = locus YGR078C, strain PAC10, stronger effect = lower value
[7] = locus YNL128W, strain TEP1, stronger effect = lower value
[8] = locus YNL153C, strain GIM3, stronger effect = lower value
[9] = locus YNL175C, strain NOP13, stronger effect = lower value
[10] = locus YNL197C, strain WHI3, stronger effect = lower value
[11] = locus YNL224C, strain SQS1, stronger effect = lower value
[12] = locus YOR083W, strain WHI5 (second series), stronger effect = lower value
[13] = locus YPL241C, strain CIN2, stronger effect = lower value

Measured: normalized growth

CNCC[C@@H](Oc1ccc(C(F)(F)F)cc1)c1ccccc1
inactive: [1] 1.04 | [2] 0.977 | [3] 0.998 | [4] 0.943 | [5] 0.993 | [6] 1.01 | locus YJR075W, strain HOC1, stronger effect = lower value 0.982 | locus YMR307W, strain GAS1, stronger effect = lower value 0.999 | [7] 1.03 | [8] 1.01 | [9] 1.04 | [10] 1.01 | [11] 1.02 | locus YNL322C, strain KRE1, stronger effect = lower value 0.963 | [12] 1.01 | locus YPL055C, strain LGE1, stronger effect = lower value 0.975 | [13] 0.978

CNCC[C@H](Oc1ccc(C(F)(F)F)cc1)c1ccccc1
inactive: [1] 0.981 | [2] 0.985 | [3] 0.993 | [4] 1.01 | [5] 1.01 | [6] 0.969 | locus YMR263W, strain SAP30, stronger effect = lower value 0.997 | [7] 1.01 | [8] 0.886 | [9] 1 | [10] 0.988 | [11] 1 | [12] 0.874 | [13] 0.982
